SIRT5 inh: inhibitors of human sirtuin-5 desuccinylase; Q9NXA8; AID 652115; inhibition, % at 15 µM; 330,000 compounds, 1.1% hits; Purified SirT5, succinyl-peptide AMC, trypsin-coupled fluorescence; in the data active means inhibition above about 15%
ERAP1 HTS inh: blocks human ERAP1 aminopeptidase activity; 340,000 compounds, 0.15% hits; inhibition, % at 10.7 µM; Q9NZ08; recombinant ERAP1, Leu-AMC fluorescence, 60 min;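 active means mean replicate inhibition of at least 30%, or all replicates individually reaching that 30% level; inactive means mean below 30% and not every replicate reaching it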;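 further: 0% = neutral control wells and 100% = L-leucinethiol positive control wells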
FGF22 binding: shifts melting point of recombinant human FGF22; Q9HCT0; recombinant FGF22 thermal shift, SYPRO orange fluorescence; percent of sucrose octasulfate shift, DMSO zero; activity (Tm shift, normalised), % at 9.99 µM; 340,000 compounds, 1.5% hits; AID 651658;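 active means mean Tm shift, scaled 0 neutral to 100 positive control, at about 1.3% or above, every replicate too, limit read from the data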
Casp6 inh: caspase-6 (human) enzyme inhibition; inhibition, % at 12.5 µM; AID 686996; purified caspase-6, Z-VEID-R110 cleavage fluorescence; P55212; 350,000 compounds, 0.53% hits;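 active means mean inhibition across replicates at least about 35%, with every replicate also reaching that limit, limit read from the data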;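 further: 0% = median of neutral control wells and 100% = no fluorescence left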
Starred values were filed as active, the others as inactive; . = not tested or not shown. Compounds with a hit are over-represented: about 3.1% of the library has one in this group of screens.

SMILES	SIRT5 inh	ERAP1 HTS inh	FGF22 binding	Casp6 inh
Nc1ccccc1Sc1ccc(C(=O)c2ccccc2C(=O)O)cc1[N+](=O)[O-]	8	.	0	46*
CO[C@H]1CN(C)C(=O)c2ccc(NC(=O)Cc3ccccc3)cc2OC[C@H](C)N(C(C)=O)C[C@H]1C	-2	-1	0	.
Nc1c(Br)c(=O)[nH]c(=O)n1-c1ccc(F)cc1	-4	-3	0	2
O=C(Cn1nc(-c2ccccc2)ccc1=O)Nc1ccc(-n2cnnn2)cc1	-2	.	0	-1
CCOC(=O)c1ccc(NC(=O)N2CCN(C(=O)C3CCCO3)CC2)cc1 (stereo not given)	-3	2	43*	-5
CCN(C[C@H]1N[C@@](Cc2ccccc2)(C(=O)OC)[C@H]2C(=O)N(C)C(=O)[C@@H]12)C(=O)c1ccc(F)cc1	.	0	43*	1
C[C@@H]1CCCCO[C@H](CN(C)C(=O)C2CCCCC2)[C@H](C)CN([C@@H](C)CO)C(=O)c2cc(NC(=O)Nc3cccc4ccccc34)ccc2O1	6	-2	-1	0
CC(C)(C)c1ccc(COC(=O)Nc2ccc(F)cc2)cc1	0	-2	0	-3
CNC[C@H]1Oc2c(NC(=O)Nc3ccc4c(c3)OCO4)cccc2C(=O)N([C@@H](C)CO)C[C@H]1C	99*	-2	0	-3
O=C(NC1CCCC1)[C@@H]1[C@@H](CO)[C@@H]2Cn3c(ccc(C4=CCCCC4)c3=O)[C@H]1N2CC1CC1	-15	0	0	1
O=C(c1c[nH]c2ccccc12)N1CCN(Cc2ccccc2)CC1	-2	1	43*	2
COCCN=C1N[C@@H](c2ccc(Br)cc2)C(C(=O)OC)=C(C)N1Cc1ccccc1	-1	91*	1	1
COc1ccc(S(=O)(=O)Nc2ccc3c(c2)CC(=O)N([C@H](C)CO)C[C@@H](C)[C@@H](CN(C)Cc2ccc(Oc4ccccc4)cc2)O3)cc1	16*	2	-1	.
COCCNC(=O)C[C@H]1CC[C@H]2[C@@H](COC[C@H](O)CN2S(=O)(=O)c2ccccc2C)O1	-3	-6	0	-12
CCN(CC)C(=O)Oc1ccc2c(c1)O/C(=C\c1ccco1)C2=O	0	0	0	17
O=C(COC(=O)c1ccc([N+](=O)[O-])o1)NC1CCS(=O)(=O)C1 (stereo not given)	3	-2	0	49*
Cc1ccc(Cn2cc(/C=N/NC(=O)Cc3nnc(NC(=O)c4ccc(C)cc4)s3)c3ccccc32)cc1	-6	-2	43*	0
O=C(CCN1CCCCC1)NCC[C@H]1CC[C@H](NC(=O)C2CCCC2)[C@@H](CO)O1	1	1	0	0
COc1ccc(Nc2nc(N)nc(CSc3nccn3C)n2)cc1	1	2	44*	1
Cc1ccc(OC(=O)N(C)C[C@@H]2OCc3ccccc3-c3ccccc3C(=O)N([C@@H](C)CO)C[C@@H]2C)cc1	-4	0	0	0
C[C@@H]1CN([C@H](C)CO)C(=O)c2cccc(NC(=O)c3nc4ccccc4s3)c2O[C@H]1CN(C)Cc1ccncc1	-4	-9	0	5
Cc1ccc2c(C)c(C(=O)N(Cc3ccc(N(C)C)cc3)C3CCS(=O)(=O)C3)oc2c1 (stereo not given)	-10	7	0	0
CC1CC(C)(C)OC(C[N+]2(C)CCCCC2)O1 (stereo not given)	0	5	0	-4
CCC(C)n1c(=S)[nH]c2ccccc2c1=O (stereo not given)	1	-1	43*	-2
O=C(C[C@@H]1CC[C@H]2[C@@H](COC[C@H](O)CN2C(=O)c2ccc(F)cc2)O1)N1CCCCC1	.	.	0	.
SMILES	SIRT5 inh	ERAP1 HTS inh	FGF22 binding	Casp6 inh
O=C1c2[nH]nc(-c3ccccc3)c2C(c2ccccc2)N1c1ccccc1 (stereo not given)	.	-1	43*	2
O=C(CSc1nnc(NC(=O)c2ccccc2C(=O)O)s1)Nc1ccccc1Cl	2	16	1	3
COc1cccc(S(=O)(=O)N(C)C[C@H]2Oc3cc(C4=CCCC4)ccc3S(=O)(=O)N([C@@H](C)CO)C[C@@H]2C)c1	21*	2	0	1
COC(=O)C1=C(C)N(Cc2ccccc2C(F)(F)F)C(=NCc2ccc3c(c2)OCO3)NC1c1cccc(F)c1 (stereo not given)	17*	1	0	0
Cc1nnc(SCC(=O)NNC(=O)c2ccco2)n1-c1ccccc1	-3	-4	0	1
Cc1ccc(SCc2cn3c(C)cc(C)nc3n2)cc1	-1	-1	0	0
Cc1ccc(S(=O)(=O)Nc2ccc3c(c2)C(=O)N([C@@H](C)CO)C[C@@H](C)[C@H](CN(C)Cc2ccc(C(F)(F)F)cc2)OCCCC[C@H](C)O3)cc1	11	0	-1	4
C[C@@H]1O[C@@H](O[C@H]2[C@H](O)[C@@H](O)[C@H](Oc3c(-c4ccc(O)c(O)c4)oc4cc(O)cc(O)c4c3=O)O[C@@H]2CO)[C@H](O)[C@H](O)[C@H]1O	.	1	0	.
O=C(Nc1ccccc1)OCCN1CCN(Cc2ccccc2)CCC1=O	-2	-5	0	0
CCOC(=O)c1c(C)[n+]([O-])c2ccc3c(non3O)c12	1	2	44*	5
CCC(=O)N1C[C@@H](C)[C@H](OC)CN(C)C(=O)c2cc(NS(=O)(=O)CC)ccc2OC[C@@H]1C	-5	0	0	0
Cc1cccc(CSCC(=O)NCc2ccc(S(N)(=O)=O)cc2)c1	15*	-2	0	4
COc1ccc(S(=O)(=O)N[C@H]2C=C[C@@H](CC(=O)NCCc3ccncc3)O[C@H]2CO)cc1	29*	-2	0	-8
COc1cccc(S(=O)(=O)N(C)C[C@H]2Oc3cc(C4=CCCC4)ccc3S(=O)(=O)N([C@H](C)CO)C[C@@H]2C)c1	3	-3	0	-4
COc1ccc(OC)c(N/C(N)=N/c2nc(C)cc(C)n2)c1	-1	1	0	-1
COc1ccc(NC(=O)N(C)C[C@@H]2Oc3c(NC(=O)C4CCOCC4)cccc3C(=O)N([C@H](C)CO)C[C@H]2C)cc1	1	-4	0	4
CCN(CC(=O)Nc1ccccc1C(F)(F)F)C(=O)c1ccc(N2C(=O)CCC2=O)cc1	-1	-4	0	2
C[C@@H]1CCCCO[C@@H](CN(C)C(=O)Nc2cccc3ccccc23)[C@@H](C)CN([C@H](C)CO)C(=O)c2cc(NS(=O)(=O)c3cn(C)cn3)ccc2O1	.	.	0	.
O=C(Nc1nnc(C2CC2)s1)c1cc(S(=O)(=O)N2CCCCC2)ccc1N1CCOCC1	3	.	1	3
C[C@H]1CN([C@@H](C)CO)C(=O)c2cccc(NC(=O)c3ccc(-c4nccs4)cc3)c2O[C@H]1CN(C)Cc1ccc(Oc2ccccc2)cc1	21*	-5	0	-1
O=C(O)C1Nc2c(O)cccc2C2C=CCC12 (stereo not given)	17*	-4	0	92*
O=[N+]([O-])c1cc(-c2cnc3ccccc3n2)ccc1Cl	-3	-1	44*	0
C/C(=N\NC(=O)c1cccnc1)c1cccc([N+](=O)[O-])c1	-2	1	43*	-3

Source: PubChem
